Assay [1] is described as follows: qHTS assay for measurement of the activity of small molecule inhibitors on Zika virus induced Caspase-3 activity in human iPSC derived neural progenitor cells (hNPCs) (AID 1224857). Also: nearly all actives have a fitted effect of over 65% in size. An outline of the steps:
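hNPCs seeded 350 cells/well, cultured 16–20 h; compounds added 1 h before ZIKV (2 FFU/cell), 37 C 6 h. Caspase-Glo 3/7 luminescence after 30 min RT; % inhibition from induction scaled to uninfected (0%) and infected (100%) wells.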
A general note: Quantitative high-throughput screening tests each substance at several concentrations.

Assay [2] is described as follows: qHTS assay for measurement of the activity of small molecule inhibitors on Zika virus induced Caspase-3 activity in human astrocytoma cells (AID 1224859). In a few lines:
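Luminescence read-out (Caspase-Glo 3/7, 30 min RT) of caspase activity in SNB-19 cells infected 6 h with ZIKV, 2 FFU/cell, after 1 h compound pretreatment; % inhibition from induction normalised to uninfected (0%) and infected (100%) wells.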

Assay [3] can be described thus: P-glycoprotein substrates identified in KB-8-5-11 adenocarcinoma cell line, qHTS therapeutic library screen (AID 1346987). Also: nearly all actives have a fitted effect of over 65% in size. An outline of the steps: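 Luminescence from CellTiter-Glo, read 5 min after addition, quantified survival of KB-8-5-11 (P-gp-overexpressing) cells exposed to compounds for 72 h. AC50 was derived from concentration-response curves.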
Assay [4] can be described thus: qHTS assay to identify small molecule inhibitors of chordoma cells - UCH-1 (AID 1259355). Also: nearly all actives have a fitted effect of over 55% in size. In a few lines: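 A 48hr growth-inhibition format: each drug tested at 15 concentrations together with added auranofin, camptothecin, doxorubicin, rubitecan and topotecan, with cell viability quantified as CellTiter-Glo luminescence.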
Assay [5] can be described thus: P-glycoprotein substrates identified in KB-3-1 adenocarcinoma cell line, qHTS therapeutic library screen (AID 1346986). Also: nearly all actives have a fitted effect of over 60% in size. An outline of the steps: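 72 h cell-killing screen, 500 cells/well, CellTiter-Glo luminescence. Paired lines KB-3-1/KB-8-5-11; P-gp dependence checked by tariquidar co-treatment and HEK-293 MDR-19 versus empty-vector cells.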

The structures appear in SMILES notation. Records with an inconclusive call do not appear. The source made the active and inactive calls. Calls follow the shape of the dose curve; as a rule, active = well fitted curve in the direction sought with a large enough effect; inconclusive = small, poorly fitted or top-dose-only effect, or another doubt; inactive = no such curve, though single readings can be large; an effect the other way counts as inactive or inconclusive.

With `ClC1=C(Cl)[C@]2(Cl)[C@@H]3[C@@H]4C[C@@H]([C@H]5O[C@@H]45)[C@@H]3[C@@]1(Cl)C2(Cl)Cl`, the Potency entry in assay [1], in assay [2] and in assay [3] was “inactive” throughout.
Turning to `CN[C@@H](C)[C@H](O)c1ccccc1`, the Potency result in assay [1], in assay [2], in assay [4] and in assay [3] was “inactive” throughout.
Turning to `Nc1ccc(Sc2ccc(N)cc2)cc1`, the Potency result in assay [1] and in assay [2] was “inactive” in each case.
With `C[C@]12CCC3C(CC[C@H]4C[C@H](O)CC[C@]34C)C1CC[C@@H]2C(=O)CO` (some centres not stated), the Potency result in assay [1] and in assay [2] was “inactive” in each case.
Turning to `CCCN(CCC)[C@@H]1CCc2ccc(O)cc2C1`, the Potency entry in assay [1] and in assay [2] was “inactive” each time.
`NCCc1c[nH]c2ccccc12`: the Potency entry in assay [1] and in assay [2] was “inactive” in each case.
With `CC(C)(C)NC[C@H](O)c1ccc(O)cc1Cl`, the Potency result in assay [1], in assay [2] and in assay [3] was “inactive” each time.
`O=C1C(I)=CC(=C(c2cc(I)c(O)c(I)c2)c2ccccc2C(=O)O)C=C1I`: the Potency entry in assay [1], in assay [2], in assay [4] and in assay [3] was “inactive” throughout.
In the case of `O=[N+]([O-])c1ccc([As](=O)(O)O)cc1`, the Potency result in assay [1], in assay [2] and in assay [4] was “inactive” each time.
`CCCN(CCC)C1CCc2ccc(O)cc2C1` (configuration not stated): the Potency entry in assay [1] and in assay [2] was “inactive” in each case.
Consider `COc1ccc(C(c2ccc(OC)cc2)C(Cl)(Cl)Cl)cc1`, for which the Potency result in assay [1] and in assay [2] was “inactive” in each case.
On to `CCCCc1ccc(C(=O)O)nc1`, for which the Potency entry in assay [1], in assay [2] and in assay [4] was “inactive” in each case.
On to `O=[N+]([O-])c1cc([N+](=O)[O-])c2ccccc2c1`, for which the Potency entry in assay [1], in assay [2] and in assay [3] was “inactive” each time.
Turning to `CCOCCOC(C)=O`, the Potency result in assay [1], in assay [2] and in assay [3] was “inactive” in each case.
As for `CN1C2CCC1CC(OC(=O)c1cc(Cl)cc(Cl)c1)C2` (configuration not stated), the Potency entry in assay [1], in assay [2] and in assay [4] was “inactive” each time.
`O=[N+]([O-])c1c(Cl)c(Cl)cc(Cl)c1Cl`: the Potency result in assay [1], in assay [2] and in assay [3] was “inactive” throughout.
Take `O=C(O)COc1ccccc1`: the Potency result in assay [1], in assay [2] and in assay [4] was “inactive” each time.
Turning to `NCc1cc(=O)[nH]o1`, the Potency result in assay [1] and in assay [2] was “inactive” in each case.
`Nc1ccc(Cl)cc1`: the Potency entry in assay [1] and in assay [2] was “inactive” each time.
For `Cn1cnc(CCN)c1`, the Potency entry in assay [1] and in assay [2] was “inactive” each time.
Consider `Cc1cc(O)ccc1Cl`, for which the Potency entry in assay [1], in assay [2] and in assay [4] was “inactive” in each case.
For `CC(C)NC(C)Cc1ccc(I)cc1` (configuration not stated), the Potency result in assay [1], in assay [2] and in assay [4] was “inactive” in each case.
`O=C(O)CC[N+](=O)[O-]`: the Potency result in assay [1] and in assay [2] was “inactive” in each case.
For the molecule `c1ccc(C2(c3ccccc3)CC2C2=NCCN2)cc1` (configuration not stated), the Potency result in assay [1], in assay [2] and in assay [4] was “inactive” throughout.
`Cc1nccc2c1[nH]c1ccccc12`: the Potency entry in assay [1] and in assay [2] was “inactive” in each case.
On to `CC(=O)[C@H]1CCC2C3CC[C@H]4C[C@H](O)CC[C@]4(C)C3CC[C@@]21C` (some centres not stated), for which the Potency result in assay [1] and in assay [2] was “inactive” in each case.
In the case of `CC(Cc1ccc(O)cc1)NCC(O)c1cc(O)cc(O)c1` (configuration not stated), the Potency result in assay [1], in assay [2], in assay [4] and in assay [3] was “inactive” throughout.
Turning to `O=C(O)COc1nc(Cl)c(Cl)cc1Cl`, the Potency entry in assay [1], in assay [2] and in assay [3] was “inactive” each time.
As for `S=C(NC1CCCCC1)N1CCC(c2cnc[nH]2)CC1`, the Potency result in assay [1], in assay [2] and in assay [3] was “inactive” throughout.
As to `C[C@@H]1O[C@H](C[N+](C)(C)C)C[C@H]1O`, the Potency entry in assay [1] and in assay [2] was “inactive” in each case.
For `Oc1ccc2c3c1O[C@H]1[C@@H](O)C=C[C@H]4[C@@H](C2)NCC[C@@]341`, the Potency entry in assay [1] and in assay [2] was “inactive” each time.
`CC(=O)NCCc1c[nH]c2ccccc12`: the Potency result in assay [1], in assay [2], in assay [5] and in assay [3] was “inactive” each time.
As for `CCCN1CCC[C@H](c2cccc(O)c2)C1`, the Potency result in assay [1], in assay [2], in assay [4] and in assay [3] was “inactive” throughout.
Regarding `C[C@]12N[C@H](Cc3ccccc31)c1ccccc12`, the Potency entry in assay [1], in assay [2] and in assay [4] was “inactive” each time.
Regarding `O=C(O)C(Cl)Cl`, the Potency result in assay [1], in assay [2], in assay [4], in assay [5] and in assay [3] was “inactive” each time.
Regarding `CC(C)Oc1cccc(NC(=O)c2ccccc2C(F)(F)F)c1`, the Potency entry in assay [1] and in assay [2] was “inactive” in each case.
Consider `CC(C)Oc1cccnc1N(C)C1CCN(Cc2ccccc2)CC1`, for which the Potency entry in assay [1] and in assay [2] was “inactive” in each case.

(Values after PubChem BioAssay (NCATS).)
